CYP2C19 inh: inhibitors of human CYP2C19. P33261. CYP2C19 Supersomes, luciferin-H EGE luminescence, 30 min. inhibition, % at 5 µM. 96,000 tested, 21% active. AID 778;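 active means CYP2C19 inhibition above a set limit at 5 µM in the primary screen, cut at about 50% in these data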;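 further: plate controls were negative control wells for no effect and 2.5 mM tranylcypromine positive control for full effect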
Target sequence (P33261 whole entry, looked up): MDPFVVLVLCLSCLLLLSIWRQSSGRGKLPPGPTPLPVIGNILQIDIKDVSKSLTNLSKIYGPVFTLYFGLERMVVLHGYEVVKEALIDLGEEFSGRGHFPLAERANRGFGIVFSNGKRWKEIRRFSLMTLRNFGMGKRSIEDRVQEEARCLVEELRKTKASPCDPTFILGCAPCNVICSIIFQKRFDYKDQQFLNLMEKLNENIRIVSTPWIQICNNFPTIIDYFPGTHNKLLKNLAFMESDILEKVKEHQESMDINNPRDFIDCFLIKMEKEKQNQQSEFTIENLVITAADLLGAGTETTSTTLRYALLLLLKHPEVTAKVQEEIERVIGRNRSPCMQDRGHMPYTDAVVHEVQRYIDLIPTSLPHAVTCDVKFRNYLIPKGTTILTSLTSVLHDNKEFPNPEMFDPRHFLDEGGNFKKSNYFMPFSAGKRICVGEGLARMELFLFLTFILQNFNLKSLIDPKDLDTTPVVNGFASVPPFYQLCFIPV
CYP2C9 activ: increases human cytochrome P450 2C9 activity | P11712 | activation factor at 5 µM | 96,000 tested, 1.4% active | recombinant CYP2C9, luciferin-H conversion, luminescence; hits give high values; factor 1 = untreated enzyme, 0 = blocked | AID 1024;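 active means activation factor of 2 or more for CYP2C9 at a 5 µM dose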;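 further: 0 = sulfaphenazole-blocked wells and 1 = vehicle-only wells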
CYP2C9 inh: blocks human cytochrome P450 2C9. inhibition, % at 5 µM. AID 777. CYP2C9 Supersomes, luciferin-H conversion, luminescence. P11712. 96,000 tested, 20% active;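 active means blocking of liver enzyme CYP2C9 beyond about 50% at 5 µM, limit read from the data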
Measles CPE: protection of cells from measles virus; protection (pct of control), % at 4 µM; 140,000 tested, 1.5% active; Measles virus-infected cells, CPE protection, absorbance; AID 841; in the data active means protection mostly above about 24%, no sharp cut-off; inactive means mostly below about 26%
CYP2C19 activ: activators of human cytochrome P450 2C19 | P33261 | recombinant CYP2C19, luciferin-H EGE luminescence; hits give high values; 0 = fully inhibited enzyme, 1 = untreated enzyme | activation factor at 5 µM | 96,000 tested, under 10 active | AID 1025;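 active means activation factor of at least 2 at 5 µM in the primary screen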;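 further: 0 = wells with 2.5 mM tranylcypromine and 1 = vehicle-only wells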
* hit, by the source's call; · = not tested or not shown. Compounds with a hit are over-represented: about 22% of the library has one in this group of screens.

SMILES | CYP2C19 inh | CYP2C9 activ | CYP2C9 inh | Measles CPE | CYP2C19 activ
c1ccc(CCc2ccccc2-c2nc(-c3ccccn3)no2)cc1 | 9.5 | 0.8 | 19.1 | 4.1 | 0.9
COc1ccc(-c2c(C)nc(N)nc2-c2ccc(OCc3ccc(C)cc3)cc2O)cc1OC | · | · | · | 8.4 | ·
CCC(C)C(NC(=O)C1CCC(C)CC1)C(=O)Nc1cc(OC)ccc1OC (centres undefined) | 12.1 | 0.3 | 69.0* | 11.5 | 0.9
COc1ccc(NC2CC(=O)N(c3ccccc3)C2=O)cc1 (centres undefined) | 54.7* | 1 | -3.1 | 20.9 | 0.5
CS(=O)(=O)N(CC(=O)N1CCCC1)c1ccc(Cl)c(Cl)c1 | 12.8 | 1 | 4.5 | 9.4 | 0.9
c1ccc(-c2cc3nccc(-c4ccccn4)n3n2)cc1 | · | · | · | 13.1 | ·
c1ccc(CCc2nc(-c3ccccc3)no2)cc1 | 13.1 | 1 | 3.2 | 6.6 | 0.9
CCCNS(=O)(=O)c1ccc(CCC(=O)N2CCC(C)CC2)cc1 | 81.5* | 0.5 | 51.9* | 5.4 | 0.2
CCCCCNS(=O)(=O)c1cc(C)ccc1OC | · | · | · | 1.1 | ·
CCOC(=O)CNC(=O)CN1CCCN(S(=O)(=O)c2ccc(Br)s2)CC1 | 13.7 | 1.2 | -19.7 | 35.7 | 0.9
COc1cccc(OC)c1C(=O)N1CCN(Cc2ccncc2)CC1 | 78.3* | 0.4 | 62.6* | 3.5 | 0.2
Fc1cccc(-c2cc3nc4c(c(N5CCC6(CC5)OCCO6)n3n2)CCCC4)c1 | 25.6 | 0.3 | 74.1* | 2.6 | 0.7
Cc1occc1-c1nc(-c2ccncc2)no1 | 97.6* | 0.3 | 68.1* | 12.2 | 0
CCCOc1ccc(C2c3c(oc4ccccc4c3=O)C(=O)N2CCCN2CCOCC2)cc1 (centres undefined) | 54.0* | 0.2 | 77.8* | 18.8 | 0.5
CCn1cc(C(=O)OCC(=O)Nc2cc(S(=O)(=O)N(C)C)ccc2C)c(=O)c2ccc(C)nc21 | 18.4 | 0.7 | 28.3 | 15.9 | 0.8
COc1ccc(/C=C2\SC(=S)N(NC(=O)c3csc4c3CCCC4)C2=O)cc1 | 11.6 | 1 | -3.1 | 1.0 | 0.9
CCOc1ccc(NC(=O)C2CCN(C(=O)NCc3ccccc3)CC2)cc1 | -2.1 | 1 | -4.9 | 6.7 | 1
CC(CN1CCOCC1)(NS(=O)(=O)c1ccccc1)c1ccccc1 (centres undefined) | 92.0* | 0.4 | 59.8* | 6.0 | 0.1
COc1ccc(C(=O)N2CCCC(c3ccccc3)C2)cc1 (centres undefined) | 95.3* | 1.2 | -23.9 | 3.1 | 0
CN(C)CCCNc1cc(Cl)c(S(=O)(=O)N2CCCCC2)cc1C(=O)O | 2.2 | 1 | -2.9 | 11.9 | 1
Cc1ccc(S(=O)(=O)n2nc(-c3ccco3)nc2SCc2ccccc2)cc1 | 54.9* | 0.3 | 69.8* | 6.8 | 0.5
O=C(CN1CCOCC1)NCCC12CC3CC(CC(C3)C1)C2 | 53.7* | 0.9 | 9.0 | 5.0 | 0.5
CCOC(=O)Cc1csc(NC(=O)c2sc3nc4ccc(CC)cc4cc3c2N)n1 | 41.2 | 0.4 | 62.6* | 8.9 | 0.6
CCOCC(=O)Nc1c(C(=O)OCC)oc2ccccc12 | -5.7 | 0.9 | 8.2 | 22.0 | 1.1
CC(C)(C)c1cc(N)on1 | · | · | · | 10.6 | ·
SMILES | CYP2C19 inh | CYP2C9 activ | CYP2C9 inh | Measles CPE | CYP2C19 activ
CN(C(=O)Cc1ccccc1)n1cnnc1 | · | · | · | 21.1 | ·
CC1(C)NC(=O)N(CCCCOc2cccc(C(F)(F)F)c2)C1=O | 84.9* | 0.4 | 60.7* | 17.6 | 0.2
CC(NS(=O)(=O)c1ccccc1)C(=O)Nc1nccs1 (centres undefined) | · | · | · | 3.3 | ·
CC(C)C(NS(=O)(=O)c1cccs1)C(=O)N1CCc2ccccc2C1 (centres undefined) | 78.6* | 0.6 | 43.3 | 3.4 | 0.2
CCOC(=O)N1CCC(NC(=O)c2ccc(CS(=O)(=O)c3ccc(OC)cc3)o2)CC1 | -2.9 | 0.1 | 92.8* | 0.1 | 1
CCC(CC)C(=O)NC12CC3CC(CC(C3)C1)C2 | 12.6 | 0.9 | 13.9 | 15.4 | 0.9
CCN(CC)c1ccc(-n2c(C)cc(C=O)c2C)cc1 | 82.6* | 0.7 | 31.4 | 9.8 | 0.2
O=C(CN(Cc1ccccc1Cl)C(=O)Cn1nnc(-c2cccs2)n1)NCC1CCCO1 (centres undefined) | 26.8 | 0.6 | 40.1 | 3.0 | 0.7
CCC(=O)Nc1ccc(C(=O)Nc2ccc(OC)cc2[N+](=O)[O-])cc1 | · | · | · | 23.6 | ·
O=C(/C=C/c1ccc(Cl)cc1)NCc1ccncc1 | · | · | · | 14.2 | ·
Cc1ccc(CN2CCN(CC(=O)NCc3ccc(Cl)cc3)C2=O)cc1 | 36.1 | 0.7 | 34.8 | 7.4 | 0.6
Cc1onc(-c2ccccc2)c1C(=O)N1CCN(C)CC1 | -14.8 | 1.2 | -18.9 | 4.5 | 1.1
CN(C)S(=O)(=O)N1CCC(c2ccc(F)cc2)C(COc2ccc3c(c2)OCO3)C1 (centres undefined) | 78.7* | 0.1 | 94.8* | 24.3 | 0.2
Cc1ccc(CN2CCS(=O)(=O)CC2)cc1 | 65.8* | 0.6 | 38.8 | 14.1 | 0.3
COc1ccc(CNS(=O)(=O)c2cccc(S(=O)(=O)N3CCOCC3)c2)cc1 | 57.9* | 0.5 | 46.0 | 21.1 | 0.4
COC(=O)/C=C1/S/C(=N/N=C/c2ccc(N(C)C)cc2)NC1=O | · | · | · | 9.2 | ·
Cc1cnc(NC(=O)COc2ccccc2Cl)s1 | 20.2 | 0.9 | 12.0 | 16.2 | 0.8
Cc1ccc2nc(SCC(=O)N3c4ccccc4CC3C)c(C)cc2c1 (centres undefined) | 37.6 | 0.3 | 67.3* | 7.3 | 0.6
O=C(NCc1ccco1)c1cccc(-c2nnc(-c3ccccc3)o2)c1 | 71.1* | 0.2 | 82.5* | 8.9 | 0.3
Cc1ccc(NC(=O)C2C3CCCC2C3c2ccccc2)c(C)c1 (centres undefined) | · | · | · | 3.5 | ·
CC1CCCN(C2=C(NS(=O)(=O)c3ccc(Cl)cc3)C(=O)c3ccccc3C2=O)C1 (centres undefined) | · | · | · | 18.5 | ·
CC(Sc1nnc(-c2ccc(Cl)cc2)n1C)C(N)=O (centres undefined) | -1.1 | 1 | -4.2 | 16.8 | 1
Cn1cc(SCC(=O)Nc2nccs2)c2ccccc21 | 64.4* | 0.8 | 24.4 | 20.3 | 0.4
O=C(O)/C(=C\c1ccco1)NC(=O)c1ccccc1 | · | · | · | 30.1* | ·
Cc1ccccc1NC(=S)N(Cc1cccnc1)Cc1ccco1 | · | · | · | 12.6 | ·
SMILES | CYP2C19 inh | CYP2C9 activ | CYP2C9 inh | Measles CPE | CYP2C19 activ
CCc1ccc(C(=O)COC(=O)C(Cc2ccccc2)NC(=O)c2ccc(Cl)cc2)cc1 (centres undefined) | 4.3 | 0.8 | 23.1 | 45.0* | 1
CC(C)(C)OC(=O)[C@H]1[C@H](c2ccc([N+](=O)[O-])cc2)C2(C(=O)c3ccccc3C2=O)C2c3ccccc3C=NN21 (some centres undefined) | · | · | · | 5.6 | ·
COC(=O)CN(c1ccccc1C)S(C)(=O)=O | 3.4 | 1.1 | -6.1 | 6.0 | 1
CCc1ccc(/C=C/C(=O)c2c(C)cc(C)[nH]c2=O)cc1 | 79.8* | 1.2 | -22.8 | 1.8 | 0.2
Cc1ccc(-n2c(SCC(=O)Nc3cc(C)on3)nc3c(c2=O)SC(C)C3)cc1 (centres undefined) | 17.7 | 0.7 | 33.5 | 9.8 | 0.8
O=C(NCc1ccc2c(c1)OCO2)c1ccc2c(c1)C(=O)N(Cc1cccnc1)C2=O | 7.2 | 0.5 | 50.6* | 2.0 | 0.9
COc1ccc(S(=O)(=O)Nc2cccc(Cl)c2)cc1OC | 92.6* | 1.5 | -53.0 | 8.6 | 0.1
O=c1[nH]c(SCc2ccccc2Cl)nc2c1CCCC2 | -4.1 | 0.8 | 21.4 | 2.0 | 1
